# Reference: PubChem BioAssay (NCI)
# The panel holds about 79,000 compounds, 15% with a hit somewhere; the sample as a whole holds those more often. Unmarked numbers belong to inactive results. Active and inactive are the calls of the source. Cut-off read from the data, not from the text of the source: active = growth inhibition above about 70%; inactive = the rest.
# Key:
# [1] = NCI Yeast Anticancer Drug Screen. Data for the rad52 strain (AID 147);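 note: 0% = growth of vehicle-treated control cultures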; settings: S. cerevisiae rad52 mutant growth inhibition, hits give high values
# In short: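 DNA repair-defective yeast; compound exposure; growth scored against vehicle controls.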
# [2] = NCI Yeast Anticancer Drug Screen. Data for the wt1 strain (AID 149);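 note: 0% = growth of vehicle-treated wt1 cultures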; settings: S. cerevisiae wt1 strain (SPY 50644) growth inhibition, hits give high values
# In short: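 Growth inhibition read against vehicle controls after compound exposure of the wt1 yeast strain.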
# [3] = NCI Yeast Anticancer Drug Screen. Data for the rad50EPP+ strain (AID 151);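 note: 0% = growth of vehicle-treated control cultures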; settings: S. cerevisiae rad50 mutant strain, hits give high values
# In short: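 rad50EPP+ yeast treated with test compounds. Readout: growth vs vehicle control.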
# [4] = NCI Yeast Anticancer Drug Screen. Data for the mgt1 strain (AID 153); settings: S. cerevisiae mgt1 mutant growth inhibition, hits give high values
# In short: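 Growth inhibition relative to vehicle controls was scored for the mgt1 yeast strain after compound exposure.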
# [5] = NCI Yeast Anticancer Drug Screen. Data for the rad50 strain (AID 155);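 note: 0% = growth of vehicle-only cultures of the same strain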; settings: S. cerevisiae rad50 strain growth inhibition, hits give high values
# In short: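 Readout: growth inhibition relative to vehicle-treated cultures. Compound exposure was carried out in a genetically defined yeast strain deficient in DNA damage repair.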
# [6] = NCI Yeast Anticancer Drug Screen. Data for the mec2-1 strain (AID 157); settings: S. cerevisiae mec2-1 strain, hits give high values
# In short: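 Growth inhibition is read against vehicle-treated controls after compound exposure of the mec2-1 yeast strain, which is defective in DNA damage repair or cell cycle control.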
# [7] = NCI Yeast Anticancer Drug Screen. Data for the rad14 strain (AID 159);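 note: 0% = growth of vehicle-treated control cultures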; settings: S. cerevisiae rad14 strain growth inhibition, hits give high values
# In short: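 Growth inhibition vs vehicle controls; genetically altered yeast strain (DNA damage repair defect) treated with test compounds.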
# [8] = NCI Yeast Anticancer Drug Screen. Data for the sgs1 mgt1 strain (AID 161);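 note: 0% = growth of cultures given vehicle only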; settings: S. cerevisiae sgs1 mgt1 strain, hits give high values
# In short: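 Percent growth inhibition was derived by comparing compound-exposed mutant yeast with vehicle-exposed cultures. The strain carries alterations in DNA damage repair.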
# [9] = NCI Yeast Anticancer Drug Screen. Data for the CLN2oe strain (AID 163);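 note: 0% = growth of vehicle-only control cultures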; settings: S. cerevisiae CLN2oe strain, hits give high values
# In short: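 Compound-treated yeast; growth vs vehicle ctrl = % inhibition. Genetically altered strain (cell-cycle control).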
# [10] = NCI Yeast Anticancer Drug Screen. Data for the cln2 rad14 strain (AID 165);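 note: 0% = growth equal to vehicle treated cultures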; settings: S. cerevisiae cln2 rad14 strain, hits give high values
# In short: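 Growth inhibition, relative to vehicle-treated controls, is the read-out. The test organism is a yeast strain with defined genetic alterations, cln2 rad14.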
# [11] = NCI Yeast Anticancer Drug Screen. Data for the bub3 strain (AID 167); settings: S. cerevisiae bub3 mutant strain, hits give high values
# In short: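 Readout: yeast growth inhibition, expressed relative to vehicle-only wells. The test organism is a mutant strain from a panel with lesions in DNA repair or checkpoint genes.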
# [12] = NCI Yeast Anticancer Drug Screen. Data for the wt2 strain (AID 169);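 note: 0% = growth of vehicle-treated yeast cultures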; settings: S. cerevisiae wt2 strain growth inhibition, hits give high values
# In short: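 Compound exposure of yeast; growth compared with vehicle controls; inhibition reported.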
# [13] = NCI Yeast Anticancer Drug Screen. Data for the mlh1 strain (AID 171);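 note: 0% = growth of vehicle-treated control cultures of the same strain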; settings: S. cerevisiae mlh1 strain growth inhibition, hits give high values
# In short: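 Compounds are applied to a genetically altered yeast strain, and its growth is compared with that of vehicle-treated cultures to give percent inhibition.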
# [14] = NCI Yeast Anticancer Drug Screen. Data for the sgs1 strain (AID 173);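 note: 0% = growth of vehicle-only control cultures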; settings: S. cerevisiae sgs1 mutant, hits give high values
# In short: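 Compounds applied to genetically altered yeast; growth compared with vehicle-treated cultures to give % inhibition.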
# [15] = NCI Yeast Anticancer Drug Screen. Data for the mlh1 rad18 strain (AID 175); settings: S. cerevisiae mlh1 rad18 strain growth inhibition, hits give high values
# In short: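 Cells of a genetically altered yeast strain, deficient in DNA damage repair, were treated with compound. Their growth was then compared with that of vehicle-treated cultures to give inhibition.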
# [16] = NCI Yeast Anticancer Drug Screen. Data for the rad18 strain (AID 177); settings: S. cerevisiae rad18 mutant growth inhibition, hits give high values
# In short: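 Compounds are applied to a repair-deficient yeast strain, and growth is compared with that of vehicle-treated cultures to give percent inhibition.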
# [17] = at 5.0 µM (retest, dose inferred, filed as 0.5)
# [18] = at 50.0 µM (retest, dose inferred, filed as 5.0)
structure (smiles),measurement,setting,value
Brc1ccc(-c2cc3c(cc2C2SCCS2)OCO3)cc1,growth inhibition,[1]; at 1.2 µM,-21%
same,growth inhibition,[1]; at 3.7 µM,-21%
same,growth inhibition,[1]; at 11.0 µM,-16%
same,growth inhibition,[1]; at 33.0 µM,8%
same,growth inhibition,[1]; at 100.0 µM,27%
same,growth inhibition,[2]; at 1.2 µM,-24%
same,growth inhibition,[2]; at 3.7 µM,-17%
same,growth inhibition,[2]; at 11.0 µM,-26%
same,growth inhibition,[2]; at 33.0 µM,-14%
same,growth inhibition,[2]; at 100.0 µM,-7%
same,growth inhibition,[3]; at 1.2 µM,-4%
same,growth inhibition,[3]; at 3.7 µM,-10%
same,growth inhibition,[3]; at 11.0 µM,9%
same,growth inhibition,[3]; at 33.0 µM,29%
same,growth inhibition,[3]; at 100.0 µM,51%
same,growth inhibition,[4]; at 1.2 µM,-52%
same,growth inhibition,[4]; at 3.7 µM,-45%
same,growth inhibition,[4]; at 11.0 µM,-36%
same,growth inhibition,[4]; at 33.0 µM,-6%
same,growth inhibition,[4]; at 100.0 µM,50%
same,growth inhibition,[5]; at 1.2 µM,-23%
same,growth inhibition,[5]; at 3.7 µM,-13%
same,growth inhibition,[5]; [17],-19%
same,growth inhibition,[5]; at 11.0 µM,-13%
same,growth inhibition,[5]; at 33.0 µM,14%
same,growth inhibition,[5]; [18],48%
same,growth inhibition,[5]; at 50.0 µM,63.8%
same,growth inhibition,[5]; at 100.0 µM,30%
same,growth inhibition,[6]; at 1.2 µM,-29%
same,growth inhibition,[6]; at 3.7 µM,-29%
same,growth inhibition,[6]; [17],-57%
same,growth inhibition,[6]; at 11.0 µM,-31%
same,growth inhibition,[6]; at 33.0 µM,-27%
same,growth inhibition,[6]; [18],11%
same,growth inhibition,[6]; at 50.0 µM,22.2%
same,growth inhibition,[6]; at 100.0 µM,-15%
same,growth inhibition,[7]; at 1.2 µM,-35%
same,growth inhibition,[7]; at 3.7 µM,-24%
same,growth inhibition,[7]; at 11.0 µM,-30%
same,growth inhibition,[7]; at 33.0 µM,-7%
same,growth inhibition,[7]; at 100.0 µM,25%
same,growth inhibition,[8]; [17],-18%
same,growth inhibition,[8]; [18],70% (active)
same,growth inhibition,[8]; at 50.0 µM,66.6%
same,growth inhibition,[9]; at 1.2 µM,-18%
same,growth inhibition,[9]; at 3.7 µM,-25%
same,growth inhibition,[9]; at 11.0 µM,-28%
same,growth inhibition,[9]; at 33.0 µM,-10%
same,growth inhibition,[9]; at 100.0 µM,13%
same,growth inhibition,[10]; [17],9%
same,growth inhibition,[10]; [18],32%
same,growth inhibition,[10]; at 50.0 µM,21.1%
same,growth inhibition,[11]; at 1.2 µM,-16%
same,growth inhibition,[11]; at 3.7 µM,-8%
same,growth inhibition,[11]; [17],5%
same,growth inhibition,[11]; at 11.0 µM,-15%
same,growth inhibition,[11]; at 33.0 µM,2%
same,growth inhibition,[11]; [18],74% (active)
same,growth inhibition,[11]; at 50.0 µM,44.9%
same,growth inhibition,[11]; at 100.0 µM,22%
same,growth inhibition,[12]; at 1.2 µM,-1%
same,growth inhibition,[12]; at 3.7 µM,-11%
same,growth inhibition,[12]; at 11.0 µM,-15%
same,growth inhibition,[12]; at 33.0 µM,13%
same,growth inhibition,[12]; at 100.0 µM,43%
same,growth inhibition,[13]; at 1.2 µM,-24%
same,growth inhibition,[13]; at 3.7 µM,-23%
same,growth inhibition,[13]; at 11.0 µM,-28%
same,growth inhibition,[13]; at 33.0 µM,18%
same,growth inhibition,[13]; at 100.0 µM,63%
same,growth inhibition,[14]; at 1.2 µM,3%
same,growth inhibition,[14]; at 3.7 µM,9%
same,growth inhibition,[14]; at 11.0 µM,5%
same,growth inhibition,[14]; at 33.0 µM,52%
same,growth inhibition,[14]; at 100.0 µM,76% (active)
same,growth inhibition,[15]; [17],-8%
same,growth inhibition,[15]; [18],76% (active)
same,growth inhibition,[15]; at 50.0 µM,33.5%
same,growth inhibition,[16]; at 1.2 µM,-23%
same,growth inhibition,[16]; at 3.7 µM,-27%
same,growth inhibition,[16]; at 11.0 µM,-29%
same,growth inhibition,[16]; at 33.0 µM,20%
same,growth inhibition,[16]; at 100.0 µM,56%
O=C(Nc1ccccc1)OCCc1ccc(Cl)c(Cl)c1,growth inhibition,[1]; at 1.2 µM,0%
same,growth inhibition,[1]; at 3.7 µM,10%
same,growth inhibition,[1]; at 11.0 µM,20%
same,growth inhibition,[1]; at 33.0 µM,20%
same,growth inhibition,[1]; at 100.0 µM,52%
same,growth inhibition,[2]; at 1.2 µM,-4%
same,growth inhibition,[2]; at 3.7 µM,-7%
same,growth inhibition,[2]; at 11.0 µM,-9%
same,growth inhibition,[2]; at 33.0 µM,16%
same,growth inhibition,[2]; at 100.0 µM,8%
same,growth inhibition,[3]; at 1.2 µM,7%
same,growth inhibition,[3]; at 3.7 µM,26%
same,growth inhibition,[3]; at 11.0 µM,39%
same,growth inhibition,[3]; at 33.0 µM,29%
same,growth inhibition,[3]; at 100.0 µM,30%
same,growth inhibition,[4]; at 1.2 µM,-4%
same,growth inhibition,[4]; at 3.7 µM,-4%
same,growth inhibition,[4]; at 11.0 µM,7%
same,growth inhibition,[4]; at 33.0 µM,14%
same,growth inhibition,[4]; at 100.0 µM,37%
same,growth inhibition,[5]; at 1.2 µM,-2%
same,growth inhibition,[5]; at 3.7 µM,13%
same,growth inhibition,[5]; [17],0%
same,growth inhibition,[5]; at 11.0 µM,29%
same,growth inhibition,[5]; at 33.0 µM,66%
same,growth inhibition,[5]; [18],74% (active)
same,growth inhibition,[5]; at 50.0 µM,86.7% (active)
same,growth inhibition,[5]; at 100.0 µM,51%
same,growth inhibition,[6]; at 1.2 µM,-3%
same,growth inhibition,[6]; at 3.7 µM,-4%
same,growth inhibition,[6]; [17],0%
same,growth inhibition,[6]; at 11.0 µM,-3%
same,growth inhibition,[6]; at 33.0 µM,20%
same,growth inhibition,[6]; [18],65%
same,growth inhibition,[6]; at 50.0 µM,95.3% (active)
same,growth inhibition,[6]; at 100.0 µM,47%
same,growth inhibition,[7]; at 1.2 µM,-5%
same,growth inhibition,[7]; at 3.7 µM,1%
same,growth inhibition,[7]; at 11.0 µM,15%
same,growth inhibition,[7]; at 33.0 µM,31%
same,growth inhibition,[7]; at 100.0 µM,53%
same,growth inhibition,[8]; [17],8%
same,growth inhibition,[8]; [18],54%
same,growth inhibition,[8]; at 50.0 µM,75.8% (active)
same,growth inhibition,[9]; at 1.2 µM,-8%
same,growth inhibition,[9]; at 3.7 µM,-4%
same,growth inhibition,[9]; at 11.0 µM,26%
same,growth inhibition,[9]; at 33.0 µM,53%
same,growth inhibition,[9]; at 100.0 µM,58%
same,growth inhibition,[10]; [17],-8%
same,growth inhibition,[10]; [18],85% (active)
same,growth inhibition,[10]; at 50.0 µM,86% (active)
same,growth inhibition,[11]; at 1.2 µM,-1%
same,growth inhibition,[11]; at 3.7 µM,2%
same,growth inhibition,[11]; [17],6%
same,growth inhibition,[11]; at 11.0 µM,37%
same,growth inhibition,[11]; at 33.0 µM,75% (active)
same,growth inhibition,[11]; [18],83% (active)
same,growth inhibition,[11]; at 50.0 µM,90.2% (active)
same,growth inhibition,[11]; at 100.0 µM,52%
